Values without a mark were called inactive. Records with an inconclusive call do not appear. Entries that show only a call come without a potency. Calls of active or inactive are those of the source. Unless noted, calls come from the whole dose curve; as a rule, active = well fitted curve in the direction sought with a large enough effect in the repeat runs; inconclusive = weak or mixed curves; inactive = no such curve, though single readings can be large; an effect the other way counts as inactive or inconclusive.

One assay deals with Thyrotropin-releasing hormone receptor (Homo sapiens) (UniProt P34981). Description: qHTS assay to identify small molecule agonists of the thyrotropin-releasing hormone receptor (TRHR) signaling pathway (AID 1346891; calls by dose curve). As to conditions: TRHR-HEK293 calcium fluorescence, agonist mode; series mostly up to 57.6 µM. Summed up: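 Screening of agonists relied on calcium signalling in HEK293 cells expressing human TRHR: dye loading 2 h at 37 °C preceded compound addition and a 3-min fluorescence time course.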
Thyrotropin-releasing hormone receptor (Homo sapiens), sequence (P34981 whole entry, looked up): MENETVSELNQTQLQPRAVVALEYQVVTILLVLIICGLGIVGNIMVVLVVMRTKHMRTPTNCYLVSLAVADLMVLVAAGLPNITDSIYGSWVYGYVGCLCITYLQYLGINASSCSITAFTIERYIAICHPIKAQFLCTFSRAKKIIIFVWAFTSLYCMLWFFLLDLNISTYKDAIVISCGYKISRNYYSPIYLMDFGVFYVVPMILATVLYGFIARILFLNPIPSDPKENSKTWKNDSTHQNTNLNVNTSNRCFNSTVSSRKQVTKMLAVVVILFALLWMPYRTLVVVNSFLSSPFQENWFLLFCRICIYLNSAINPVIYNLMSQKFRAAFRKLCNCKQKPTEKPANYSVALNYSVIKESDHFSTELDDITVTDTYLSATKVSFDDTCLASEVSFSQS
As to `O=C1Cc2ccccc2C1`, the Potency entry was “inactive”.

As for `CCCCCCCCCCCCCCCCCCNC(=O)OC1CCN(C(=O)OC[C@H](COC(=O)N(Cc2cccc[n+]2CC)C(=O)c2ccccc2OC)OC)CC1`, the Potency entry was “inactive”.

For the molecule `CCCOC(=O)c1ccc(O)cc1`, the Potency result was “inactive”.

Take `O=C1C=CC(=O)N1c1cccc(N2C(=O)C=CC2=O)c1`: the Potency result was “inactive”.

With `CCCCCCCCCC[N+](C)(CCCCCCCCCC)CCC[Si](OC)(OC)OC`, the Potency result is “inactive”.

With `O=C1CCC/C=C\CCCCCCCCCC1`, the Potency entry is “inactive”.

In the case of `CSc1nnc(C(C)(C)C)c(=O)[nH]1`, the Potency entry is “inactive”.

As to `Brc1cc(Br)cc(Br)c1`, the Potency entry was “inactive”.

For the molecule `CCCCCCCCCCCCN1CCCC1=O`, the Potency result was “inactive”.

For `CCSCC`, the Potency result was “inactive”.

For `Cc1c(Cl)c(=O)oc2cc(O)ccc12`, the Potency result is “inactive”.

`Nc1ccc(Oc2cccc(Oc3ccc(N)cc3)c2)cc1`: the Potency result is “inactive”.

Turning to `O=C(Nc1ccccc1)c1cc(Cl)ccc1O`, the Potency result was “inactive”.

With `S=C1NC=NC2N=CNC12` (stereo not drawn), the Potency entry was “inactive”.

Turning to `CCCC(=O)c1cc(O)c(O)cc1O`, the Potency entry is “inactive”.

As for `COc1cc2ncnc(Nc3cccc(Cl)c3)c2cc1OC`, the activation is -0.271% [at 11.8 µM].

Regarding `CC(C)=NNC(N)=S`, the Potency entry was “inactive”.

Regarding `c1ccc(-c2ccccc2-c2ccccc2)cc1`, the Potency entry is “inactive”.

Regarding `CC1(C)[C@H]2CC[C@]1(C)C(=O)C2`, the Potency entry is “inactive”.

Test system in the next assay: not listed separately
Description: Human pregnane X receptor (PXR) small molecule agonists, qHTS cell viability counter screen (AID 1346977). Note: nearly all actives have a fitted effect of over 50% in size. Note: potency is the fitted concentration of half-maximal effect. As to conditions: PXR-Luc HepG2 viability, CellTiter-Fluor, 24 h; series mostly up to 92.4 µM. Summed up:
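Tox21 qHTS format; PXR-Luc HepG2, 2,000/well, charcoal-stripped FBS 5%. Cpd exposure 24hr. Read: CellTiter-Fluor fluorescence, multiplexed with luciferase.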
A general note: qHTS replaces the single test concentration by a dilution series.
For `CCCCCCCCCCCCCCCCCCNC(=O)OC1CCN(C(=O)OC[C@H](COC(=O)N(Cc2cccc[n+]2CC)C(=O)c2ccccc2OC)OC)CC1`, the Potency is 26.6 µM (active).

Turning to `CCCOC(=O)c1ccc(O)cc1`, the Potency entry was “inactive”.

As to `CCOc1ccc([N+](=O)[O-])cc1`, the Potency result is “inactive”.

As for `O=C1C=CC(=O)N1c1cccc(N2C(=O)C=CC2=O)c1`, the Potency was 61.1 µM (active).

`CCOC(=O)[C@H](O)[C@@H](O)C(=O)OCC`: the Potency result was “inactive”.

Regarding `CSc1nnc(C(C)(C)C)c(=O)[nH]1`, the Potency result is “inactive”.

With `Brc1cc(Br)cc(Br)c1`, the Potency result was “inactive”.

For the molecule `c1ccc2occc2c1`, the Potency result is “inactive”.

With `Cc1ccc(S(=O)(=O)C(I)I)cc1`, the Potency was 27.3 µM (active).

Consider `COc1cc(/C=C/C(=O)CC(=O)/C=C/c2ccc(O)c(OC)c2)ccc1O`, for which the Potency is 30.8 µM (active).

Regarding `CN1CCN(C)CC1`, the Potency result is “inactive”.

For the molecule `Nc1ccc(Oc2cccc(Oc3ccc(N)cc3)c2)cc1`, the Potency result was “inactive”.

For `CN1CC[C@H](c2c(O)cc(O)c3c(=O)cc(-c4ccccc4Cl)oc23)[C@H](O)C1`, the Potency is 0.0944 µM (active).

Take `O=S(=O)(c1ccc(OCc2ccccc2)cc1)c1ccccc1O`: the Potency was 61.1 µM (active).

Take `O=C(Nc1ccccc1)c1cc(Cl)ccc1O`: the Potency is 12.2 µM (active).

`S=C1NC=NC2N=CNC12` (stereo not drawn): the Potency entry was “inactive”.

With `CCc1c(C)cc(N)c(CC)c1N`, the Potency entry was “inactive”.

With `O=C(N[C@H](CO)[C@H](O)c1ccc([N+](=O)[O-])cc1)C(Cl)Cl`, the Potency result is “inactive”.

Turning to `CN1CCN(c2ccccc2/C=C2\SCCN(c3ccc(Cl)c(Cl)c3)C2=O)CC1`, the Potency was 27.3 µM (active).

For `CCCC(=O)c1cc(O)c(O)cc1O`, the Potency is 44.7 µM (active).

In the case of `O=c1[nH]cccc1O`, the Potency result is “inactive”.

As for `CC(C)=NNC(N)=S`, the Potency entry is “inactive”.

As to `CC1(C)[C@H]2CC[C@]1(C)C(=O)C2`, the Potency entry was “inactive”.

Test system in a further assay: not listed separately
Description: Caspase-3/7 induction in HepG2 cells by small molecules, qHTS assay (AID 1346978). Note: nearly all actives have a fitted effect of over 15% in size. Note: potency is the fitted concentration of half-maximal effect. As to conditions: HepG2 caspase-3/7 activation, Caspase-Glo luminescence, 17 h; series mostly up to 92.4 µM. The gist of the method: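 Wild-type HepG2 cells, 2,000/well, settled 5 hr at 37 C and 5% CO2, then compound-treated for 17 hr; caspase-3/7 activity read by luminescent Caspase-Glo 3/7 after 30 min at room temperature.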
Turning to `COc1cc([C@@H]2c3cc4c(cc3[C@@H](O[C@@H]3O[C@@H]5CO[C@@H](C)O[C@H]5[C@H](O)[C@H]3O)[C@H]3COC(=O)[C@H]23)OCO4)cc(OC)c1O`, the Potency is 53.9 µM (active).

Regarding `CCCCCCCCCCCCCCCCCCNC(=O)OC1CCN(C(=O)OC[C@H](COC(=O)N(Cc2cccc[n+]2CC)C(=O)c2ccccc2OC)OC)CC1`, the Potency result was “inactive”.

As for `CCCOC(=O)c1ccc(O)cc1`, the Potency entry was “inactive”.

Take `CCOc1ccc([N+](=O)[O-])cc1`: the Potency is 55.3 µM (active).

On to `O=C1C=CC(=O)N1c1cccc(N2C(=O)C=CC2=O)c1`, for which the Potency entry is “inactive”.

Consider `O=C1CCC/C=C\CCCCCCCCCC1`, for which the Potency result is “inactive”.

For the molecule `CCOC(=O)[C@H](O)[C@@H](O)C(=O)OCC`, the Potency entry is “inactive”.

Regarding `CSc1nnc(C(C)(C)C)c(=O)[nH]1`, the Potency entry is “inactive”.

Consider `c1ccc2occc2c1`, for which the Potency result is “inactive”.

Take `Cc1ccc(S(=O)(=O)C(I)I)cc1`: the Potency entry was “inactive”.

As for `Cc1ccc(Cl)c(N)c1Cl`, the Potency result is “inactive”.

In the case of `CCSCC`, the Potency entry is “inactive”.

In the case of `CCCCCCCC/C=C\CCCCCCCC(=O)N(CCO)CCO`, the Potency result was “inactive”.

As for `CN1CCN(C)CC1`, the Potency entry was “inactive”.

For the molecule `Cc1c(Cl)c(=O)oc2cc(O)ccc12`, the Potency entry was “inactive”.

For `Nc1ccc(Oc2cccc(Oc3ccc(N)cc3)c2)cc1`, the Potency result was “inactive”.

Consider `CN1CC[C@H](c2c(O)cc(O)c3c(=O)cc(-c4ccccc4Cl)oc23)[C@H](O)C1`, for which the Potency was 0.237 µM (active).

On to `O=S(=O)(c1ccc(OCc2ccccc2)cc1)c1ccccc1O`, for which the Potency result was “inactive”.

Regarding `O=C(Nc1ccccc1)c1cc(Cl)ccc1O`, the Potency entry was “inactive”.

Consider `S=C1NC=NC2N=CNC12` (stereo not drawn), for which the Potency result was “inactive”.

In the case of `CS(=O)(=O)c1ccc([C@@H](CC2CCCC2)C(=O)Nc2cnccn2)cc1Cl`, the Potency entry is “inactive”.

In the case of `CCc1c(C)cc(N)c(CC)c1N`, the Potency entry was “inactive”.

On to `O=C(N[C@H](CO)[C@H](O)c1ccc([N+](=O)[O-])cc1)C(Cl)Cl`, for which the Potency result is “inactive”.

Regarding `CN1CCN(c2ccccc2/C=C2\SCCN(c3ccc(Cl)c(Cl)c3)C2=O)CC1`, the Potency was 61.1 µM (active).

As for `C=CCc1cc(S(=O)(=O)c2ccc(O)c(CC=C)c2)ccc1O`, the Potency result was “inactive”.

Consider `CCCC(=O)c1cc(O)c(O)cc1O`, for which the Potency entry is “inactive”.

Consider `O=c1[nH]cccc1O`, for which the Potency result was “inactive”.

With `COc1cc2ncnc(Nc3cccc(Cl)c3)c2cc1OC`, the caspase activation is 0.14% [at 19 µM].

As for `CC(C)=NNC(N)=S`, the Potency result is “inactive”.

In the case of `c1ccc(-c2ccccc2-c2ccccc2)cc1`, the Potency entry is “inactive”.

With `CC1(C)[C@H]2CC[C@]1(C)C(=O)C2`, the Potency entry was “inactive”.

The values above are taken from PubChem BioAssay (Tox21).
